Laboratory results reported in PubChem BioAssay (NCI).
About 83,000 compounds went through this panel and 20% of them were active in at least one assay; those are over-represented in the sample as a whole.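 96-well plates, one dose, 48 hours. Percent growth reported; active if below 10.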 Unmarked numbers belong to inactive results. Calls of active or inactive are those of the source.

Experiments:
Assay in all cases: NCI-60 one-dose screen, 48 h (100 = growth as untreated, 0 = no growth, -100 = all killed)
Details in all cases: 10 µM unless noted
NCI-H23 lung = test system: NCI-H23 lung
NCI-H226 lung = test system: NCI-H226 lung
NCI-H322M lung = test system: NCI-H322M lung
HOP-62 NSCLC = test system: HOP-62 NSCLC
NCI-H460 lung = test system: NCI-H460 lung
HOP-92 NSCLC = test system: HOP-92 NSCLC
NCI-H522 lung = test system: NCI-H522 lung
A549/ATCC NSCLC = test system: A549/ATCC NSCLC
786-0 renal = test system: 786-0 renal
COLO 205 colon = test system: COLO 205 colon
DU-145 prostate = test system: DU-145 prostate
K-562 leukemia = test system: K-562 leukemia
MALME-3M melanoma = test system: MALME-3M melanoma
MDA-MB-231 breast = test system: MDA-MB-231 breast
SF-268 CNS = test system: SF-268 CNS
SF-295 CNS = test system: SF-295 CNS
SF-539 CNS = test system: SF-539 CNS
UACC-257 melanoma = test system: UACC-257 melanoma
M14 melanoma = test system: M14 melanoma
RXF 393 renal = test system: RXF 393 renal

Compound | growth (NCI-H23 lung) | growth (NCI-H226 lung) | growth (NCI-H322M lung) | growth (HOP-62 NSCLC) | growth (NCI-H460 lung) | growth (HOP-92 NSCLC) | growth (NCI-H522 lung) | growth (A549/ATCC NSCLC) | growth (786-0 renal) | growth (COLO 205 colon) | growth (DU-145 prostate) | growth (K-562 leukemia) | growth (MALME-3M melanoma) | growth (MDA-MB-231 breast) | growth (SF-268 CNS) | growth (SF-295 CNS) | growth (SF-539 CNS) | growth (UACC-257 melanoma) | growth (M14 melanoma) | growth (RXF 393 renal)
CCCCC/C(C=C(C#N)C#N)=C/c1ccccc1 | 68.9% | 116% | 102% | 106% | 37.4% | 112% | -10.1% (active) | 61.6% | 87% | 86.5% | 71.3% | 42.2% | 95.4% | 77.7% | 81.7% | 84.4% | 92.3% | 54% | 73% | –
COc1ccc(CN2c3ccccc3Sc3ccccc32)cc1O | 36.6% | 71% | 33.1% | 36.3% | 10% | 50.4% | -40.4% (active) | 24.2% | 42.5% | -7.4% (active) | 17.9% | – | 71.9% | 41.2% | 45.6% | 4.23% (active) | -11% (active) | 52.5% | 14.4% | -9.86% (active)
CCCCCCN(CCCCCC)C(=N)c1ccnc2ccccc12 | 72.5% | 89.2% | 76% | 100% | 55.4% | 57.5% | 71.7% | 78.4% | 57% | -74.7% (active) | 85.1% | 16.8% | 76.2% | 58.1% | 83.8% | – | 79.7% | 69.9% | 18.9% | 70.3%
Cn1ccnc1C(=O)/C=C/c1ccc(CC(=O)Nc2ccccc2)cc1 | 18.9% | 47% | 2.66% (active) | 6.23% (active) | -19% (active) | 26.6% | 12.8% | 5.36% (active) | 18.6% | 4.76% (active) | 10.3% | – | 72.8% | 12.6% | 10.6% | 26.2% | -18.5% (active) | 78.7% | 27.8% | 12.1%
CC(C)(CCCN=C(N)Nc1ccc(Cl)cc1)c1ccc(F)cc1 | 55.6% | 95.6% | 70.9% | 69.2% | 46.1% | 28% | 62% | 79.6% | 73.4% | -54% (active) | 80.1% | – | 64.3% | 41% | 72.6% | 53.1% | 76.1% | 86.6% | 51.5% | 88.7%
COc1ccc(Nc2cc(C)nc(N3CCN(c4ccnc5cc(Cl)ccc45)CC3)n2)cc1 | 41.2% | 60.6% | 26.9% | 36.7% | 18.5% | 25.3% | 38% | 26.3% | 29.1% | 8.4% (active) | 58% | 10.1% | – | 17.7% | 52.6% | 15.9% | 54.7% | 62.6% | 27.3% | 51.4%
C=C1C(=O)O[C@H]2[C@H]1CC/C(COC(=O)NCCc1ccc(OC)c(OC)c1)=C\CC[C@@]1(C)O[C@@H]21 | 59.2% | 82.6% | 88% | 92.7% | 93.9% | 26.6% | -79.9% (active) | 86.4% | 77.7% | 12.7% | 39.5% | – | 63.3% | 58% | 80.3% | 95.8% | 47.2% | 62.9% | 65.7% | 34.7%
Cc1cc(Nc2ccc(C)c(Cl)c2)n2nc(C(F)(F)F)nc2n1 | 63.6% | 21.3% | 93.3% | -17.2% (active) | 69% | -9.25% (active) | 36.2% | 42.5% | -46.2% (active) | 38.3% | 42.5% | 54.8% | -15.2% (active) | 2.77% (active) | 39.4% | – | 33.1% | 74.4% | 51.7% | -9.51% (active)
CC1=C(O)C(=O)C(C(C#N)(C#N)C(C#N)C#N)C1 (configuration not stated) | 92.4% | 96.4% | 85.8% | 108% | 102% | 112% | 85.8% | 101% | 106% | 105% | 94.7% | – | 113% | 124% | 84.4% | 101% | 104% | 105% | 101% | 110%
COc1ccc(/C=C\c2cc(OC)c(OC)c(OC)c2)cc1OCC(=O)Nc1ccc2nc(C)sc2c1 | 37.6% | 24.8% | 69.9% | 44.4% | 24.5% | 52% | -2.14% (active) | 30.5% | 79.6% | 75% | 64.6% | 18.4% | 42.2% | 37.1% | 52.1% | – | 57.1% | 58.5% | 25.9% | 70.3%
OC(c1cc2cc(Cl)c(Cl)cc2c2cc(C(F)(F)F)ccc12)C1CCCCN1 (configuration not stated) | -52.9% (active) | -72.3% (active) | -8.7% (active) | -80.7% (active) | -71.8% (active) | -70.9% (active) | -78.4% (active) | -84% (active) | -78.1% (active) | -88.2% (active) | -86.2% (active) | -63.5% (active) | -17.6% (active) | -71.3% (active) | -88.6% (active) | – | -57.9% (active) | -73% (active) | -80.9% (active) | -96.2% (active)
Cc1cc(N2CCN(c3ccnc4cc(Cl)ccc34)CC2)nc(NC2CCCCC2)n1 | 29.9% | 64.4% | 58.5% | 29.6% | 1.4% (active) | 20.4% | 50.2% | 34% | 37.9% | -48.4% (active) | 51.5% | 5.36% (active) | – | -3.08% (active) | 47.4% | 18.9% | 43% | -0.92% (active) | -45.1% (active) | 48.8%
CCOc1cc2c(cc1OCC)C(c1cc(OC)c(O)cc1Cl)NCC2 (configuration not stated) | 96.7% | 100% | 110% | 98.1% | 98.4% | 114% | 102% | 88.6% | 84.1% | -37.4% (active) | 110% | 53.3% | 55.2% | 88.6% | 100% | – | 101% | 99.2% | 80.2% | 85.1%
